Data from PubChem BioAssay AID1159580 (chemical genetic matrix, 2015).
The campaign covered roughly 5,500 compounds. About 2,000 (36%) were called active. Inconclusive results (about 18%) are left out. Cut-off read from the data, not from the text of the source: active = normalized growth mostly below about 0.91 (no sharp cut-off); inconclusive = no clear call, values can overlap the other calls; inactive = mostly above about 0.92. Some of the results follow.

Assay: chemical genetic growth profiling, strain panel (AID 1159580);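 note: tested at 20 µM; growth read once vehicle control cultures reached saturation at 30 °C; 1 = growth at the plate median or of vehicle wells; lower values mean less growth of the strain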
Settings: S. cerevisiae deletion strains, growth OD
[1] = locus YAR019C, strain CDC15, active compounds read low
[2] = locus YBL105C, strain PKC1, active compounds read low
[3] = locus YBR135W, strain CKS1, active compounds read low
[4] = locus YBR136W, strain MEC1, active compounds read low
[5] = locus YBR160W, strain CDC28, active compounds read low
[6] = locus YDL017W, strain CDC7, active compounds read low
[7] = locus YDL028C, strain MPS1, active compounds read low
[8] = locus YDL101C, strain DUN1, active compounds read low
[9] = locus YDL108W, strain KIN28, active compounds read low
[10] = locus YDL132W, strain cdc53, active compounds read low
[11] = locus YDL214C, strain PRR2, active compounds read low
[12] = locus YDR052C, strain DBF4, active compounds read low
[13] = locus YDR054C, strain cdc34, active compounds read low
[14] = locus YDR226W, strain ADK1, active compounds read low
[15] = locus YDR477W, strain SNF1, active compounds read low
[16] = locus YER123W, strain YCK3, active compounds read low
[17] = locus YER133W, strain GLC7, active compounds read low
[18] = locus YFL009W, strain cdc4, active compounds read low
[19] = locus YFL029C, strain CAK1, active compounds read low
[20] = locus YFR003C, strain YPI1, active compounds read low
[21] = locus YFR019W, strain FAB1, active compounds read low
[22] = locus YFR028C, strain CDC14, active compounds read low
[23] = locus YGR040W, strain KSS1, active compounds read low
[24] = locus YGR052W, strain FMP48, active compounds read low
[25] = locus YGR092W, strain DBF2, active compounds read low
[26] = locus YHR030C, strain SLT2, active compounds read low
[27] = locus YHR079C, strain IRE1, active compounds read low
[28] = locus YHR082C, strain KSP1, active compounds read low
[29] = locus YHR205W, strain SCH9, active compounds read low
[30] = locus YIL147C, strain SLN1, active compounds read low
[31] = locus YJL095W, strain BCK1, active compounds read low
[32] = locus YJL128C, strain PBS2, active compounds read low
[33] = locus YJL157C, strain FAR1, active compounds read low
[34] = locus YJR016C, strain ILV3, active compounds read low
[35] = locus YJR066W, strain TOR1 (second series), active compounds read low
[36] = locus YJR066W, strain TOR1, active compounds read low
[37] = locus YKL048C, strain ELM1, active compounds read low
[38] = locus YKL067W, strain YNK1, active compounds read low
[39] = locus YKL101W, strain HSL1, active compounds read low
[40] = locus YKL193C, strain SDS22, active compounds read low
[41] = locus YKL203C, strain TOR2, active compounds read low
[42] = locus YLR113W, strain HOG1, active compounds read low
[43] = locus YLR133W, strain CKI1, active compounds read low
[44] = locus YLR403W, strain SFP1, active compounds read low
[45] = locus YML070W, strain DAK1, active compounds read low
[46] = locus YMR001C, strain CDC5, active compounds read low
[47] = locus YMR205C, strain PFK2 (second series), active compounds read low
[48] = locus YMR277W, strain FCP1, active compounds read low
[49] = locus YNL006W, strain LST8, active compounds read low
[50] = locus YNL020C, strain ARK1, active compounds read low
[51] = locus YNL161W, strain CBK1, active compounds read low
[52] = locus YNL183C, strain NPR1, active compounds read low
[53] = locus YNL207W, strain RIO2, active compounds read low
[54] = locus YNL222W, strain SSU72, active compounds read low
[55] = locus YNL307C, strain MCK1 (second series), active compounds read low
[56] = locus YOL078W, strain AVO1, active compounds read low
[57] = locus YOL136C, strain PFK27, active compounds read low
[58] = locus YOR061W, strain CKA2, active compounds read low
[59] = locus YOR119C, strain RIO1, active compounds read low
[60] = locus YOR231W, strain MKK1, active compounds read low
[61] = locus YOR329C, strain SCD5, active compounds read low
[62] = locus YPL031C, strain PHO85, active compounds read low
[63] = locus YPL153C, strain RAD53, active compounds read low
[64] = locus YPL204W, strain HRR25, active compounds read low
[65] = locus YPL209C, strain IPL1, active compounds read low
[66] = locus YPL256C, strain CLN2, active compounds read low
[67] = locus YPR025C, strain CCL1, active compounds read low
[68] = locus YPR106W, strain ISR1, active compounds read low
[69] = locus YPR111W, strain DBF20, active compounds read low
[70] = strain NNK1, active compounds read low
[71] = strain TSCII, active compounds read low
[72] = locus YMR263W, strain SAP30, active compounds read low
[73] = locus YNL153C, strain GIM3, active compounds read low
[74] = locus YPL055C, strain LGE1, active compounds read low

Measured: normalized growth

N#Cc1c(N)sc2c1CCc1ccccc1-2
active: [2] 0.897 | [6] 0.899 | [10] 0.884 | [11] 0.671 | [12] 0.905 | [14] 0.887 | [15] 0.546 | [16] 0.596 | [17] 0.499 | [20] 0.894 | [22] 0.884 | [23] 0.452 | [24] 0.508 | [26] 0.479 | [28] 0.568 | [29] 0.558 | [33] 0.605 | [34] 0.892 | [35] 0.474 | [36] 0.458 | [37] 0.798 | [38] 0.664 | [39] 0.66 | [40] 0.888 | [41] 0.489 | [42] 0.806 | [43] 0.593 | [44] 0.401 | [45] 0.642 | [46] 0.886 | [47] 0.69 | [48] 0.88 | [49] 0.903 | [50] 0.611 | [51] 0.898 | [52] 0.492 | [53] 0.867 | [55] 0.508 | [57] 0.636 | [58] 0.616 | [59] 0.506 | [62] 0.464 | [63] 0.494 | [64] 0.491 | [65] 0.888
inactive: [1] 0.896 | [3] 0.898 | [4] 0.896 | [5] 0.905 | [7] 0.898 | [8] 0.929 | [9] 0.898 | [13] 0.89 | [18] 0.903 | [19] 0.891 | [21] 0.833 | [25] 0.545 | [27] 0.593 | [30] 0.894 | [31] 0.508 | [32] 0.918 | [54] 0.897 | [56] 0.898 | [60] 0.653 | [61] 0.91 | [66] 0.97 | [67] 0.911 | [68] 0.918 | [69] 0.912 | [70] 0.915 | [71] 0.899

COc1ccc(-c2ccc(N)[n+](CCCC(=O)O)n2)cc1
inactive: locus YAL040C, strain CLN3, active compounds read low 1.05 | locus YCL061C, strain MRC1 (second series), active compounds read low 1 | locus YDR363W, strain ESC2, active compounds read low 1.01 | locus YER002W, strain NOP16, active compounds read low 0.993 | [72] 1.01 | locus YMR307W, strain GAS1, active compounds read low 1.01 | [73] 1.03 | locus YNL175C, strain NOP13, active compounds read low 1 | locus YNL197C, strain WHI3, active compounds read low 1.01 | locus YNL224C, strain SQS1, active compounds read low 1.01 | locus YOR083W, strain WHI5 (second series), active compounds read low 1.02 | [74] 1.01

COc1ccc(/C(C)=N\NC2=NCCCN2)cc1
inactive: locus YAL013W, strain DEP1, active compounds read low 1 | locus YBR229C, strain ROT2, active compounds read low 1.01 | locus YCL061C, strain MRC1, active compounds read low 1 | [8] 1.03 | locus YDR150W, strain NUM1, active compounds read low 0.999 | locus YEL061C, strain CIN8, active compounds read low 0.991 | locus YGR078C, strain PAC10, active compounds read low 1 | [26] 0.987 | locus YHR087W, strain rtc3, active compounds read low 0.993 | locus YJL187C, strain SWE1, active compounds read low 1.01 | locus YJR043C, strain POL32, active compounds read low 0.998 | locus YJR075W, strain HOC1, active compounds read low 0.986 | locus YKL190W, strain CNB1, active compounds read low 0.973 | locus YLR039C, strain RIC1, active compounds read low 0.957 | locus YLR058C, strain SHM2 (second series), active compounds read low 0.991 | locus YLR085C, strain ARP6, active compounds read low 0.982 | locus YLR262C, strain YPT6, active compounds read low 0.978 | locus YML094W, strain GIM5, active compounds read low 1.08 | locus YMR219W, strain ESC1, active compounds read low 0.997 | [72] 1 | [73] 1.01 | locus YNL298W, strain CLA4 (second series), active compounds read low 0.966 | locus YNL322C, strain KRE1, active compounds read low 1 | locus YNR030W, strain Alg12, active compounds read low 0.993 | [74] 1.01 | locus YPL241C, strain CIN2, active compounds read low 1.03 | locus YPR135W, strain CTF4, active compounds read low 1.04

CCCCCc1ccc(-c2nc(SCC(C)=O)n[nH]2)cc1
inactive: [1] 0.933 | [2] 0.95 | [3] 0.959 | [4] 0.948 | [5] 0.947 | [6] 0.957 | [7] 0.932 | [8] 0.956 | [9] 0.949 | [10] 0.971 | [11] 0.835 | [12] 0.97 | [13] 0.922 | [14] 0.942 | [15] 0.773 | [16] 0.761 | [17] 0.838 | [18] 0.926 | [19] 0.938 | [20] 0.96 | [21] 0.885 | [22] 0.962 | [23] 0.748 | [24] 0.734 | [25] 0.662 | [27] 0.636 | [28] 0.825 | [29] 0.799 | [30] 0.937 | [31] 0.658 | [32] 0.846 | [33] 0.85 | [34] 0.953 | [35] 0.73 | [36] 0.721 | [38] 0.831 | [40] 0.95 | [41] 0.875 | [43] 0.86 | [44] 0.829 | [45] 0.784 | [46] 0.94 | [47] 0.864 | [48] 0.932 | [49] 0.947 | [50] 0.856 | [51] 0.958 | [52] 0.767 | [53] 0.947 | [54] 0.948 | [55] 0.826 | [56] 0.963 | [57] 0.82 | [58] 0.8 | [59] 0.779 | [60] 0.661 | [61] 0.949 | [62] 0.749 | [63] 0.688 | [64] 0.702 | [65] 0.96 | [67] 0.954 | [68] 0.928 | [69] 0.913 | [70] 0.934 | [71] 0.936
active: [26] 0.565 | [37] 0.688 | [39] 0.714 | [42] 0.585 | [66] 0.6
